Experimental data from PubChem BioAssay (Tox21).
Records with an inconclusive call do not appear. Active and inactive are the calls of the source. Unless noted, calls follow the shape of the full dose curve.

What was measured:
[1] = Nuclear factor erythroid 2-related factor 2/antioxidant responsive element (Nrf2/ARE) small molecule agonists: qHTS cell viability counter screen in human keratinocytes (AID 1919968; active = well fitted curve in the direction sought with a large enough effect in the repeat runs; an effect the other way counts as inactive or inconclusive; also: nearly all actives have a fitted effect of over 55% in size)
In short: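 Measured as CellTiter-Fluor fluorescence, this readout tracks cytotoxicity in the same wells as the ARE-luciferase screen. HaCaT reporter cells (1,500/well) received compounds after a 5 h pre-incubation and were exposed for 23 h.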

[2] = Nuclear factor erythroid 2-related factor 2/antioxidant responsive element (Nrf2/ARE) small molecule agonists: luciferase reporter gene qHTS assay in human keratinocytes (AID 1919969); also: nearly all actives have a fitted effect of over 35% in size; also: potency is read from the fitted curve at half-maximal effect
[3] = molecular target: Gonadotropin-releasing hormone receptor (Homo sapiens) (UniProt P30968); experiment: Human gonadotropin-releasing hormone receptor (GnRHR) small molecule agonists, calcium flux assay in GnRHR-HEK293 cells (AID 1920063); also: nearly all actives have a fitted effect of over 35% in size
Gonadotropin-releasing hormone receptor (Homo sapiens), sequence (P30968 whole entry, looked up): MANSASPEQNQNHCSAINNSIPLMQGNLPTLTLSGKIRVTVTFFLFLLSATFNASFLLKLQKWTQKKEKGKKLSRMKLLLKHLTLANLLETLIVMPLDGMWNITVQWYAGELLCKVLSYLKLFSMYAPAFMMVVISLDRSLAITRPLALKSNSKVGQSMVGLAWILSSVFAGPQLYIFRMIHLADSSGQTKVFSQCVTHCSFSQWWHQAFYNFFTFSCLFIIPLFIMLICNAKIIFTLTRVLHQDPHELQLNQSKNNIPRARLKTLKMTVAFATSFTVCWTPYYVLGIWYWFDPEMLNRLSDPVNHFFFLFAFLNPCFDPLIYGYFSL
In short: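 Fluorescence kinetics (480 nm excitation, 540 nm emission; 3 min, 1 s steps) report calcium mobilisation in human GnRHR-HEK293 cells in agonist mode. Dye incubation: 1 h, 37 C.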

[4] = molecular target: KiSS-1 receptor (Homo sapiens) (UniProt Q969F8); experiment: Human kisspeptin (KISS1R) small molecule agonists, calcium flux assay in KISS1R-HEK293 cells (AID 1920064; active = well fitted curve in the direction sought with a large enough effect in the repeat runs; an effect the other way counts as inactive or inconclusive)
KiSS-1 receptor (Homo sapiens), sequence (Q969F8 whole entry, looked up): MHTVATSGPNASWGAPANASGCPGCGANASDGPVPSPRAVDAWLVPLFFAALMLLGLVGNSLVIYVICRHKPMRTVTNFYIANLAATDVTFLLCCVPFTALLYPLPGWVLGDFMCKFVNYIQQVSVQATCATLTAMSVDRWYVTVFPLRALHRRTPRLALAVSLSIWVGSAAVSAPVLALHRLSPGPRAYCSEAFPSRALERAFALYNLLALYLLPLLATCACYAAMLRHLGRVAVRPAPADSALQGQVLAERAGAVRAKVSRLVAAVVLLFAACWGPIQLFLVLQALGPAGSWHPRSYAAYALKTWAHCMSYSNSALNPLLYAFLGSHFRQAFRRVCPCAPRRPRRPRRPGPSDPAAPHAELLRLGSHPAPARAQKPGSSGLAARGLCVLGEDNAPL
In short: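 Measures KISS1R agonism through calcium-sensitive dye fluorescence in stably transfected HEK293 cells, read for 3 min after pin-tool compound delivery; 15-point titrations in triplicate.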

[5] = p53 small molecule agonists, cell-based qHTS assay with human liver microsomes (AID 1963577)
In short: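 p53RE-bla reporter cells were pre-incubated 5 h at 37 C, then treated with compounds plus human liver microsomes (0.5 mg/mL final) and NADPH (0.5 mg/mL final) for 16 h at 37 C. Beta-lactamase activity was read by LiveBLAzer fluorescence after 2 h at room temperature.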

[6] = p53 small molecule agonists, cell-based qHTS assay with rat liver microsomes (AID 1963578)
In short: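 p53RE-bla cells were exposed to compounds together with rat liver microsomes (0.5 mg/mL final) and NADPH (0.5 mg/mL final) for 16 h at 37 C, then read by LiveBLAzer beta-lactamase fluorescence after 2 h at room temperature.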

[7] = p53 small molecule agonists, cell-based qHTS assay with human liver microsomes: qHTS cell viability counter screen (AID 1963579); also: nearly all actives have a fitted effect of over 45% in size
In short: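 p53RE-bla cells (4,000/well) were pre-incubated 5 h at 37 C, then given compounds in DMSO plus human liver microsomes (0.5 mg/mL final) and NADPH (0.5 mg/mL final) for 16 h at 37 C. Viability was read by CellTiter-Glo luminescence.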

[8] = p53 small molecule agonists, cell-based qHTS assay with rat liver microsomes: qHTS cell viability counter screen (AID 1963580); also: nearly all actives have a fitted effect of over 45% in size
In short: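 Viability is assessed in parallel with the p53 reporter read: HCT-116 p53RE-bla cells receive compounds plus rat microsomes and NADPH (0.5 mg/mL final apiece), incubate 16 h at 37 C, and then CellTiter-Glo luminescence is recorded.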

[9] = p53 small molecule agonists, cell-based qHTS assay: qHTS cell viability counter screen (AID 1963581); also: nearly all actives have a fitted effect of over 45% in size
In short: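 In the same plates used for the p53 bla reporter, HCT-116 cells given compounds for 16 h at 37 C received CellTiter-Glo; luminescence was recorded 30 min later at room temperature.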

[10] = p53 small molecule agonists, cell-based qHTS assay (AID 1963582; active = well fitted activation curve with a large enough effect in the signal ratio in the repeat runs, not every such curve was filed as active; the % refers to the signal ratio)
In short: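 Compounds are pin-transferred in DMSO onto p53RE-bla cells and incubated 16 h at 37 C. The B/G FRET beta-lactamase substrate is then applied for 2 h at RT and fluorescence recorded.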

[11] = molecular target: 5-hydroxytryptamine receptor 2A (Homo sapiens) (UniProt P28223); experiment: 5-hydroxytryptamine receptor 2A (HTR2A) small molecule agonists, cell-based qHTS assay (AID 1963587); also: nearly all actives have a fitted effect of over 30% in size
5-hydroxytryptamine receptor 2A (Homo sapiens), sequence (P28223 whole entry, looked up): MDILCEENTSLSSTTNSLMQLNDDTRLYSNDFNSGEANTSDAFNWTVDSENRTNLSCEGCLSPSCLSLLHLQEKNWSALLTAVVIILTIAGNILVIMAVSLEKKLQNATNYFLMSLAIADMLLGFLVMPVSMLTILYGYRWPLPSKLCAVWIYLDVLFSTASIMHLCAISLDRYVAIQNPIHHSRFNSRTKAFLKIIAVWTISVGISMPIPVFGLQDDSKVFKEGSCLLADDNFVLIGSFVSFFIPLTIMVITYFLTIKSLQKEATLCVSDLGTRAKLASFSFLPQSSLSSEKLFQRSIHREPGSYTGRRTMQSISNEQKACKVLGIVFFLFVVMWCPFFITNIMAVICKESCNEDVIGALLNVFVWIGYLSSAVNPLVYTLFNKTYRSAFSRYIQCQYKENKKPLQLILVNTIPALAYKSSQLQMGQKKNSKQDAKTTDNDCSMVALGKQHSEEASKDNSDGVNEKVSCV
In short: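 CHO cells stably expressing human HTR2A, plated 18 h, loaded with calcium dye 1 h at 37 C. Agonist mode: compounds added and intracellular calcium fluorescence recorded kinetically for 2 min at 1 sec intervals.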

[12] = molecular target: Muscarinic acetylcholine receptor M1 (Homo sapiens) (UniProt P11229); experiment: Cholinergic receptor muscarinic 1 (CHRM1) small molecule antagonists, cell-based qHTS assay (AID 1963588); also: nearly all actives have a fitted effect of over 40% in size
Muscarinic acetylcholine receptor M1 (Homo sapiens), sequence (P11229 whole entry, looked up): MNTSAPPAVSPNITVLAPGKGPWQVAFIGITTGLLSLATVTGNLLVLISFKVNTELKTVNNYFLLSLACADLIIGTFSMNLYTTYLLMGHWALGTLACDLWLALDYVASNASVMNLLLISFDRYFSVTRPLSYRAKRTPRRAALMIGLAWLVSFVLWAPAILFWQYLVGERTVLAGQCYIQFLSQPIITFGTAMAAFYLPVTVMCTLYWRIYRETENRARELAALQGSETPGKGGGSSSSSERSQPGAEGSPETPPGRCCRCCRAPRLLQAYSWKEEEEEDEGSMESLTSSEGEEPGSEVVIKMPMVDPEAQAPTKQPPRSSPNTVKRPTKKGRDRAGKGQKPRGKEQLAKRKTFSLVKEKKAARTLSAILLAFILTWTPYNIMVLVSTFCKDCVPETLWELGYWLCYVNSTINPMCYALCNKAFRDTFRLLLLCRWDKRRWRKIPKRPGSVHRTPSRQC
In short: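 CHRM1-CHO calcium-flux assay, antagonist mode. Cells were seeded 18 h, dye-loaded 1 h at 37 C and given compound for 5 min at RT, then acetylcholine was added at 50nM. FDSS fluorescence was read 3 min; 15 concentrations, three runs.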

[13] = molecular target: Muscarinic acetylcholine receptor M1 (Homo sapiens) (UniProt P11229); experiment: Cholinergic receptor muscarinic 1 (CHRM1) small molecule agonists, cell-based qHTS assay (AID 1963589); also: nearly all actives have a fitted effect of over 35% in size
In short: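 Each compound was tested at 15 concentrations across three independent runs on dye-loaded CHO cells stably expressing human CHRM1, reading intracellular calcium fluorescence kinetically at 1 sec intervals.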

[14] = cAMP Responsive Elements (CRE) small molecule agonists, cell-based qHTS assay (AID 1963590)
In short: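 Cell line: CRE-bla HEK 293T; medium DMEM/10% dialyzed FBS/0.1 mM NEAA/1 mM pyruvate/25 mM HEPES; 3 h compound exposure; beta-lactamase FRET readout after 2 h substrate loading at RT.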

[15] = molecular target: Beta-2 adrenergic receptor (Homo sapiens) (UniProt P07550); experiment: Adrenergic beta2 receptor (ADRB2) small molecule antagonists, cell-based qHTS assay (AID 1963592); also: series mostly up to about 92 µM; nearly all actives have a fitted effect of over 50% in size
Beta-2 adrenergic receptor (Homo sapiens), sequence (P07550 whole entry, looked up): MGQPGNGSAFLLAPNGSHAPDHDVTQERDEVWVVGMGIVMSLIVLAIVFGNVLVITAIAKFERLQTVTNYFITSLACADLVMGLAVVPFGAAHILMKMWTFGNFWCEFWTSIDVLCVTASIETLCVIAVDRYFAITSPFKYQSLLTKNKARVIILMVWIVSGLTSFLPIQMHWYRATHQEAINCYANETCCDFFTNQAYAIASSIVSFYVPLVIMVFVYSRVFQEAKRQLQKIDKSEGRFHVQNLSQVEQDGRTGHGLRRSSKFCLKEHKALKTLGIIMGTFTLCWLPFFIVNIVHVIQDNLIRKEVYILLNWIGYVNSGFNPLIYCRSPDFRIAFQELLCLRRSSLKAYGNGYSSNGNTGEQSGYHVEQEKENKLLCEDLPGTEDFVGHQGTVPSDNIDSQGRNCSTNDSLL
In short: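 Cells (CHO, stable ADRB2 overexpression) incubated 18-20hr at 37C; compounds added from DMSO; agonist mix (1nM isoproterenol, 100uM IBMX, 25uM Ro-20-1724) added; 0.5hr RT; d2-cAMP and anti-cAMP-cryptate added; 1hr RT; 665/615 nm read.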

[16] = molecular target: Beta-2 adrenergic receptor (Homo sapiens) (UniProt P07550); experiment: Adrenergic beta2 receptor (ADRB2) small molecule agonists, cell-based qHTS assay (AID 1963593);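 also: CHO cells stably overexpressing human ADRB2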
In short: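 CHO cells stably over-expressing ADRB2 were plated overnight at 37C, then dosed with compounds plus a stimulation mix containing 100uM IBMX and 25uM Ro-20-1724 for 0.5hr at room temperature. cAMP was measured by HTRF competition, 1hr.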

[17] = molecular target: D(2) dopamine receptor (Homo sapiens) (UniProt P14416); experiment: Dopamine D2 receptor (DRD2) small molecule agonists, cell-based qHTS assay (AID 1963594); also: nearly all actives have a fitted effect of over 35% in size
D(2) dopamine receptor (Homo sapiens), sequence (P14416 whole entry, looked up): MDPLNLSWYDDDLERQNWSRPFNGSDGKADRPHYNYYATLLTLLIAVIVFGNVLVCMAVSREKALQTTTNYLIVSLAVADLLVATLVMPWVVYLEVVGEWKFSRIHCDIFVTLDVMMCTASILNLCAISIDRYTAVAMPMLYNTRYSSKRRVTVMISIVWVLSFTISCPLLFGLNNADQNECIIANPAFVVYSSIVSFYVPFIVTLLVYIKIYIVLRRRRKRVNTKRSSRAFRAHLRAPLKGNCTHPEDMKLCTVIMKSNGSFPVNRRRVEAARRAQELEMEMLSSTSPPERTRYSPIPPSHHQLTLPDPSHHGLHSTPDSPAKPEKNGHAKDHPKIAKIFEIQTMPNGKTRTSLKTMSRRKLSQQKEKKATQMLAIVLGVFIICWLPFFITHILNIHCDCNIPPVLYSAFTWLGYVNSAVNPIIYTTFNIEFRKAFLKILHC
In short: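 HEK293 cells stably expressing human DRD2, pre-treated with PDE inhibitor Ro20-1724 (0.1 mM final) and compound 10 min at room temperature, then stimulated with NKH477 (200nM […]) for 30 min. cAMP read by HTRF (665/620 nm).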

[18] = molecular target: D(2) dopamine receptor (Homo sapiens) (UniProt P14416); experiment: Dopamine D2 receptor (DRD2) small molecule antagonists, cell-based qHTS assay (AID 1963595; active = well fitted inhibition curve with a large enough effect in the signal ratio in the repeat runs, with a control signal flat; the % refers to the signal ratio)
In short: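 Antagonist mode in DRD2-HEK293 cells: after compound addition with 0.1 mM Ro20-1724, cells received quinpirole (12 nM) and NKH477 (200 nM) for 30 min at room temperature; HTRF cAMP read after 1 h detection.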

[19] = molecular target: 5-hydroxytryptamine receptor 2A (Homo sapiens) (UniProt P28223); experiment: 5-hydroxytryptamine receptor 2A (HTR2A) small molecule antagonists, cell-based qHTS assay (AID 1963586); also: nearly all actives have a fitted effect of over 45% in size
In short: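 Antagonist-mode intracellular calcium assay: DOI (4 nM) added after 5 min compound pre-incubation at room temperature to dye-loaded HTR2A-CHO cells. Fluorescence followed for 3 min, sampled every second.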

[20] = cAMP Responsive Elements (CRE) small molecule antagonists, cell-based qHTS assay (AID 1963591; active = well fitted inhibition curve with a large enough effect in the signal ratio in the repeat runs, not every such curve was filed as active; the % refers to the signal ratio)
In short: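 Inhibition of NKH477-driven (0.25 uM final) CRE-beta-lactamase signal in HEK293T cells, 3 h compound exposure at 37 °C, detected by FRET substrate fluorescence.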

Measured: Potency

CCOCCOCC
not listed: [19] | [20]
inactive: all other assays above

Cc1cc(C)cc(N)c1
not listed: [10]
inactive: all other assays above

CC(=O)O[C@H](CC(=O)[O-])C[N+](C)(C)C
not listed: [12] | [16]
inactive: all other assays above

CCC(COC(=O)CCS)(COC(=O)CCS)COC(=O)CCS
not listed: [12] | [16] | [20]
inactive: all other assays above

CC(C)c1cc2c(cc1S(=O)(=O)O)[C@@]1(C)CCC[C@@](C)(C(=O)O)[C@@H]1CC2
not listed: [14]
inactive: all other assays above

CCOC(=S)SSC(=S)OCC
active: [2] 68.6 µM
not listed: [14] | [16]
inactive: all other assays above

Cc1ccc(S(=O)(=O)NC2CCCCC2)cc1
not listed: [9] | [19]
inactive: all other assays above
